8 molecules from PubChem BioAssay (NCATS) can be followed below.

In experiment [1] the target is Rap guanine nucleotide exchange factor 3 (Homo sapiens) (UniProt O95398). Nature of the experiment: Confirmatory qHTS for antagonist of cAMP-regulated guanine nucleotide exchange factor 3 (EPAC1) (AID 1645880).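 For activity, negative = inhibition: plate controls were DMSO only for no effect and full effect of the ATA control for full effect.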 Note: nearly all actives have a fitted effect of over 55% in size. Note: potency is the fitted concentration of half-maximal effect. Particulars: EPAC1 Rap1B-BODIPY-GDP exchange, fluorescence; activity, negative = inhibition: at 115 µM (top of the series). The gist of the method: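 Released BODIPY-GDP fluoresces less than Rap1-bound BODIPY-GDP; the signal is followed at 480/540 nm at 5-min intervals over 30 min, after 5 min at room temperature. Reactions contain 100 nM EPAC1, 250 nM RAP1B-BODIPY-GDP and 50 uM GDP; results are normalized to ATA and DMSO.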
On the technique in general: Quantitative high-throughput screening tests each substance at several concentrations.

For experiment [2] the target is unchanged. Kind of experiment: Confirmatory qHTS for agonist of cAMP-regulated guanine nucleotide exchange factor 3 (EPAC1) (AID 1645881).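 For activation: EPAC1 catalysed release of BODIPY-GDP from Rap1B seen as fluorescence loss; 100% = effect of cAMP agonist control.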 Note: nearly all actives have a fitted effect of over 75% in size. Note: potency is the fitted concentration of half-maximal effect.
Experiment [3] has as its target Rap guanine nucleotide exchange factor 4 (Homo sapiens) (UniProt Q8WZA2). Kind of experiment: Confirmatory qHTS for agonist of cAMP-regulated guanine nucleotide exchange factor 4 (EPAC2) (AID 1645884). For activation: % is set by controls: 0 for no effect and ±100 for the full control effect.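 Note: nucleotide exchange releases bodipy-GDP from Rap1 and this lowers its fluorescence; nearly all actives have a fitted effect of over 65% in size.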 Note: potency is the fitted concentration of half-maximal effect.
For experiment [4] the target is unchanged. Nature of the experiment: Confirmatory qHTS for antagonist of cAMP-regulated guanine nucleotide exchange factor 4 (EPAC2) (AID 1645885). Note: nearly all actives have a fitted effect of over 25% in size. Note: potency is the fitted concentration of half-maximal effect.
Experiment [5] deals with Rap guanine nucleotide exchange factor 3 (Homo sapiens) (UniProt O95398). Kind of experiment: Counterscreen qHTS for antagonist of cAMP-regulated guanine nucleotide exchange factor 3 (EPAC1) (AID 1645888). Note: % of control where 0% means no effect. The gist of the method: (§1)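 Measured: fluorescence of BODIPY-GDP bound to Rap1B, which falls as exchange proceeds. Conditions include 50 uM competing GDP, 5 and 30 min reads, and a later cAMP challenge for antagonist detection.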
A general note: Counterscreens check selectivity or assay interference.

Experiment [6] has the same target. Kind of experiment: Counterscreen qHTS for agonist of cAMP-regulated guanine nucleotide exchange factor 3 (EPAC1) (AID 1645889). For activation: % of control where 0% means no effect. Note: nearly all actives have a fitted effect of over 40% in size. Note: potency is the fitted concentration of half-maximal effect. The gist of the method: as §1
The target of experiment [7] is Catechol O-methyltransferase (Homo sapiens) (UniProt P21964). Kind of experiment: Confirmatory Screen for Target Class Profiling of Small Molecule Inhibitors of Methyltransferases (AID 1745852; calls by dose curve; note: potency is the fitted concentration of half-maximal effect). Particulars: MTase-Glo luminescence, SAH detection, recombinant enzyme; measured here: COMT max response; stronger effect = lower value.
Experiment [8] concerns the target Guanidinoacetate N-methyltransferase (Homo sapiens) (UniProt Q14353). The description is as above. The conditions noted are these: activity change, negative = inhibition: at 57.3 µM (top of the series) unless noted.
The target in experiment [9] is Nicotinamide N-methyltransferase (Homo sapiens) (UniProt P40261). The description is as above. Particulars: MTase-Glo luminescence, SAH detection, recombinant enzyme; measured here: NNMT max response; stronger effect = lower value.
Experiment [10] has as its target Phenylethanolamine N-methyltransferase (Homo sapiens) (UniProt P11086). Described as above. The conditions noted are these: MTase-Glo luminescence, SAH detection, recombinant enzyme; measured here: PNMT max response; stronger effect = lower value.
The nature of experiment [11]: HepG2 viability counterscreen (readout 2: ATP content) against the NCATS DSHEA and TCM libraries (AID 1794840).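 Note: HepG2 cells exposed to substances for about 24 h; 0% is about no effect.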 The gist of the method:
(§2)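 After HepG2 cells attach for ~4 h, substances are added and incubated ~24 h at 37C, 5% CO2. GF-AFC fluorescence then CellTiter-Glo luminescence give protease and ATP readouts.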

Experiment [12] in a line: HepG2 viability counterscreen (readout 1: protease activity) against the NCATS DSHEA and TCM libraries (AID 1794841).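 Note: cells exposed to compounds for about 24 h before the protease read; 0% is about no effect.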 The gist of the method: as §2
Experiment [13] deals with Cytochrome P450 3A4 (Homo sapiens) (UniProt P08684). Nature of the experiment: qHTS for inhibitors of CYP3A4 against the NCATS DSHEA and TCM libraries (AID 1919971).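 Note: % is set by controls: 0 for no effect and ±100 for the full control effect; inhibition lowers luminescence from luciferin made by CYP3A4.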 The gist of the method:
(§3)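 Isoform-specific enzyme and substrate levels; enzyme-free wells as background. Reaction: 1x NADPH regenerating system, 30-45 min, room temperature, shielded from light; luminescent detection reagent added, 30 min.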

Experiment [14] has as its target Cytochrome P450 2D6 (Homo sapiens) (UniProt P10635). Nature of the experiment: qHTS for inhibitors of CYP2D6 against the NCATS DSHEA and TCM libraries (AID 1919972). Note: % is set by controls: 0 for no effect and ±100 for the full control effect. The gist of the method: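 qHTS, concentration–response format with most substances from 19.5 nM. CYP2D6 + pro-luciferin substrate, 15 min with compound, then 1x NADPH regen, 30–45 min RT dark. Glo detection 30 min, luminescence. Quinidine control.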

Experiment [15] concerns the target Cytochrome P450 2C9 (Homo sapiens) (UniProt P11712). Nature of the experiment: qHTS for inhibitors of CYP2C9 against the NCATS DSHEA and TCM libraries (AID 1919973).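 Note: luminogenic pro-luciferin CYP2C9 substrate turned into luciferin with NADPH regeneration; % is set by controls: 0 for no effect and ±100 for the full control effect.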 The gist of the method: as §3
Experiment [16] in a line: KB-3-1 P-gp reporter qHTS against the NCATS DSHEA and TCM libraries (AID 1919975). Note: 0% is about no effect. The gist of the method:
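Cell viability qHTS: 500 KB-3-1 cells/well, substances in titration, ~72 h, 37C; luminescent CellTiter-Glo read.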

In experiment [17] the target is Cytochrome P450 1A2 (Homo sapiens) (UniProt P05177). Nature of the experiment: qHTS for inhibitors of CYPIA2 against the NCATS DSHEA and TCM libraries (AID 1919976).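 Note: light from luciferin formed by CYP1A2 from a pro-luciferin substrate; % is set by controls: 0 for no effect and ±100 for the full control effect.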 The gist of the method:
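Furafylline served as the plate control. Compounds met CYP1A2 and pro-luciferin substrate 15 min before NADPH regeneration solution (1x) was added; after 30-45 min at RT, P450-Glo reagent was added for 30 min and luminescence was measured.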

The nature of experiment [18]: qHTS Counterscreen for compound interference against the NCATS DSHEA and TCM libraries (AID 1919978).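 Note: compounds preincubated with 1 µM D-luciferin or buffer before detection reagent; % of control where 0% means no effect.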 The conditions noted are these: firefly luciferase detection reagent interference, luminescence. The gist of the method:
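Interference check: test samples were incubated with D-luciferin (final 1 uM) or buffer only for 15 min, room temperature, in a qHTS titration up to 39.8 uM, then developed with detection reagent and read by luminescence.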

Experiment [19] can be described thus: Dual reporter qHTS for agonist of Pregnane X Receptor (hPXR) against the NCATS DSHEA and TCM libraries: Fluorescence readout (AID 1920058). Note: 0% is about no effect. The gist of the method:
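In this qHTS counter-read, reporter-bearing HepG2 cells in charcoal-stripped serum received substances for approximately 24 h before viability was assessed fluorometrically with CellTiter-Fluor.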

For experiment [20], the target named is Nuclear receptor subfamily 1 group I member 2 (Homo sapiens) (UniProt O75469). Kind of experiment: Dual reporter qHTS for agonist of Pregnane X Receptor (hPXR) against the NCATS DSHEA and TCM libraries: Luminescence readout (AID 1920059). Note: 0% is about no effect. The gist of the method:
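hPXR-LucHepG2 cells in phenol red-free DMEM with 5% charcoal-stripped FBS, 2000 cells/well, attached 5 h, then exposed 24 h at 37C to compounds; rifampicin as positive agonist control (2.8 nM–92 uM). Luciferase luminescence read.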

A short description of experiment [21]: Dual reporter qHTS for antagonist of Pregnane X Receptor (hPXR) against the NCATS DSHEA and TCM libraries: Fluorescence Readout (AID 1920061). Note: 0% is about no effect. The gist of the method: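 In antagonist mode, 2 uM rifampicin was added to hPXR-Luc HepG2 cells alongside test substances, incubated 24 h at 37 C; luminescence gave reporter activity, and CellTiter-Fluor fluorescence (405/540 nm) gave viability.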

For experiment [22], the target named is Tumor susceptibility gene 101 protein (Homo sapiens) (UniProt Q99816). Nature of the experiment: qHTS Assay for Iinhibitors of HIV-1 Budding by Blocking the Interaction of PTAP/TSG101: Hit Validation (AID 651600). Note: % is set by controls: 0 for no effect and ±100 for the full control effect; nearly all actives have a fitted effect of over 70% in size. The gist of the method:
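Measuring PTAP–Tsg101 interaction by FP: protein at 10 uM and fluorescent peptide at 50 nM (final), buffer 10 mM HEPES pH 7.5 with 0.15 M NaCl, 3 mM EDTA, 0.1 mM TCEP, 0.01% Tween 20; 20 min incubation, r.t.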

Inconclusive results are not listed. Activity calls are given as the source filed them. Unless noted, calls come from the whole dose curve; as a rule, active = well fitted curve in the direction sought with a large enough effect; inconclusive = small, poorly fitted or top-dose-only effect, or another doubt; inactive = no such curve, though single readings can be large; an effect the other way counts as inactive or inconclusive.

Sequence of Rap guanine nucleotide exchange factor 3 (Homo sapiens) (O95398 whole entry, looked up): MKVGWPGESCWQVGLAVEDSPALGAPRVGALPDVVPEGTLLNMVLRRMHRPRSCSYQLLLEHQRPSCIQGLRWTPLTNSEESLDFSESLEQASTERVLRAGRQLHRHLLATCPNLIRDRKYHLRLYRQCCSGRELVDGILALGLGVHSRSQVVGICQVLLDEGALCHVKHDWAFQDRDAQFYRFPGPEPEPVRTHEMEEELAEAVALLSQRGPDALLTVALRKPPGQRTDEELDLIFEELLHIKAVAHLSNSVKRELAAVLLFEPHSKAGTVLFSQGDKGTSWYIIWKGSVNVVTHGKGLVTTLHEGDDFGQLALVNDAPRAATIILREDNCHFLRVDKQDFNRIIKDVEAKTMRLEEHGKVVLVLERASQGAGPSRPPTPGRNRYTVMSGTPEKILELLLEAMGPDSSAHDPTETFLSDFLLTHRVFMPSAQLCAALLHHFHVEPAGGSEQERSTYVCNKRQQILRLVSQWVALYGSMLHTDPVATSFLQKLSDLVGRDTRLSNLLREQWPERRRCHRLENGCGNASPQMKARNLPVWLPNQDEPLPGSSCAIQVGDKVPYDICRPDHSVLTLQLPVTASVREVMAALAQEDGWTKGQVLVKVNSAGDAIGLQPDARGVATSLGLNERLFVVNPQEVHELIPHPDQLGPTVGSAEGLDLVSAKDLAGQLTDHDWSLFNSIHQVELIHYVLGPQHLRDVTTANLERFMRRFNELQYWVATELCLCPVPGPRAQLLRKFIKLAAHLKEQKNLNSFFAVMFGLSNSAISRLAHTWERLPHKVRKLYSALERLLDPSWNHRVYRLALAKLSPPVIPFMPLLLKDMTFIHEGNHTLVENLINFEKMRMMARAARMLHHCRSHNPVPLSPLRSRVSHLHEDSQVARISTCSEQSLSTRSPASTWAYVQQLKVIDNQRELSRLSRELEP
Sequence of Rap guanine nucleotide exchange factor 4 (Homo sapiens) (Q8WZA2 whole entry, looked up): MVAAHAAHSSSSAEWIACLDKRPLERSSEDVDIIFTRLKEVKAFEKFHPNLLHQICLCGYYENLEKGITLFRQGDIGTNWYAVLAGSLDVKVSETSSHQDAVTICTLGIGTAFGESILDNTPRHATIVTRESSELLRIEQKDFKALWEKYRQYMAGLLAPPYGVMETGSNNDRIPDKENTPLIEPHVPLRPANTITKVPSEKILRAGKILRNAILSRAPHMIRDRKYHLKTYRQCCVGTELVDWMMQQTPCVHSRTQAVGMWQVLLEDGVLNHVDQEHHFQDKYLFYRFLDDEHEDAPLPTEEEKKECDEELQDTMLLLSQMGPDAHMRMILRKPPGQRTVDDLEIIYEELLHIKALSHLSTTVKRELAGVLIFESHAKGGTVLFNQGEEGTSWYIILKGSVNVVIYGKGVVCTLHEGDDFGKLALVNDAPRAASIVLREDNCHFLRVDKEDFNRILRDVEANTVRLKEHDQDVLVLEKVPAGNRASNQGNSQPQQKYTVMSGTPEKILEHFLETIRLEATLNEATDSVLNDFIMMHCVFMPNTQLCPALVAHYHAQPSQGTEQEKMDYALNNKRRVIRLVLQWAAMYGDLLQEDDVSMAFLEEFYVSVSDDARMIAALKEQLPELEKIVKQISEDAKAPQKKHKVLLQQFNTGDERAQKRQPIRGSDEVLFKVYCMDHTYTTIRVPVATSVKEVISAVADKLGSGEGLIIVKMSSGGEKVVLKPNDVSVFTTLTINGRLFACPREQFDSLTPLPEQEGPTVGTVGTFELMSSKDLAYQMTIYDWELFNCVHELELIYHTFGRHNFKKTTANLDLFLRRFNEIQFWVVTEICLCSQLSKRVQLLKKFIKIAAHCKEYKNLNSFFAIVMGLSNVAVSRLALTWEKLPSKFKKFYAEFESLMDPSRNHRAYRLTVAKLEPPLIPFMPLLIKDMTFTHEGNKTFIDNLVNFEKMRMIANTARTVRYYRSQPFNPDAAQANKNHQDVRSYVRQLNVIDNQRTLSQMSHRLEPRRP
Sequence of Cytochrome P450 2D6 (Homo sapiens) (P10635 whole entry, looked up): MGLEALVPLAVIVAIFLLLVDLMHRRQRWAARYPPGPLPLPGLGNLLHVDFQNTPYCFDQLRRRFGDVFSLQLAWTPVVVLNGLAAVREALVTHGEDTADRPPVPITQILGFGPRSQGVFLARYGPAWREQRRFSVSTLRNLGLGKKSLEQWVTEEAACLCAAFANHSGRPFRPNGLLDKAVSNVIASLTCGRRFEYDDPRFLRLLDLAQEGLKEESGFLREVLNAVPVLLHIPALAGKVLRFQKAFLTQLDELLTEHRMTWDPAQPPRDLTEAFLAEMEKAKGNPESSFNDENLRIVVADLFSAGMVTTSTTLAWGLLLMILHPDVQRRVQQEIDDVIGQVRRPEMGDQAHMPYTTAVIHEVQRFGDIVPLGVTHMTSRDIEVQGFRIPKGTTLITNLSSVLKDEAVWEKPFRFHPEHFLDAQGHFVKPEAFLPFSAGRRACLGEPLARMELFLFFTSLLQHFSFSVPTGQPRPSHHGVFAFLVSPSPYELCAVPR
Sequence of Catechol O-methyltransferase (Homo sapiens) (P21964 whole entry, looked up): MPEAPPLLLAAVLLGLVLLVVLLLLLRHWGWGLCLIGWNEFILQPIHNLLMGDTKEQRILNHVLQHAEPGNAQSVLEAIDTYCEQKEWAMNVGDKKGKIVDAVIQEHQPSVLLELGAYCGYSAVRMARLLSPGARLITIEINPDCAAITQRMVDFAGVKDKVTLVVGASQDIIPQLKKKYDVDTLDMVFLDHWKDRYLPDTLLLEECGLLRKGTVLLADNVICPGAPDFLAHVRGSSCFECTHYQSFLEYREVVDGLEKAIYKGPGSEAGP
Sequence of Nuclear receptor subfamily 1 group I member 2 (Homo sapiens) (O75469 whole entry, looked up): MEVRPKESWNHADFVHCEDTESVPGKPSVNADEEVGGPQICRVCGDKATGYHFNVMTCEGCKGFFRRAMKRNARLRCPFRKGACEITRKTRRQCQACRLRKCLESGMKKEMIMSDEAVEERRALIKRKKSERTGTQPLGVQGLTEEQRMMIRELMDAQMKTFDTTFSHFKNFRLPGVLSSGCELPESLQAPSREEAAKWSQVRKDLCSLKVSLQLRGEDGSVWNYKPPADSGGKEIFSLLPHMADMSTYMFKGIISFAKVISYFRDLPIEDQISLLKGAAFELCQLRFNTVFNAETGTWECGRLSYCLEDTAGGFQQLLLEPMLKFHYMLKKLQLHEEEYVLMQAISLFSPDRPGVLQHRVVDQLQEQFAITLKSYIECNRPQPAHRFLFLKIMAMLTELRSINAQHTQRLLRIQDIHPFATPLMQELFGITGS
Sequence of Nicotinamide N-methyltransferase (Homo sapiens) (P40261 whole entry, looked up): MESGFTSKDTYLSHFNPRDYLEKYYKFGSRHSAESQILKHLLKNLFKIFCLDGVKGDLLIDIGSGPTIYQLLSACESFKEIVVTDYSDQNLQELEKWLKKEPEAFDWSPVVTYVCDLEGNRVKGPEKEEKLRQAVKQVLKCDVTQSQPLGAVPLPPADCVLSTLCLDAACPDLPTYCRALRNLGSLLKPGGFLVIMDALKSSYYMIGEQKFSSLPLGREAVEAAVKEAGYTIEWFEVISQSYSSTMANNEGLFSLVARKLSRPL
Sequence of Phenylethanolamine N-methyltransferase (Homo sapiens) (P11086 whole entry, looked up): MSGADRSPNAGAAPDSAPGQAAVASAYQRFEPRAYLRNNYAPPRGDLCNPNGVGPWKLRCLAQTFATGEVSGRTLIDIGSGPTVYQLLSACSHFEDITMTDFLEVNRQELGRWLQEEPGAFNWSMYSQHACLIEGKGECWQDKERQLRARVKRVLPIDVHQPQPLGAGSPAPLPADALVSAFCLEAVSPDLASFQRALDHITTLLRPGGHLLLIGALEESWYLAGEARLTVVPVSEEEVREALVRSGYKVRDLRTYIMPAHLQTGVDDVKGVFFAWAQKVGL
Sequence of Cytochrome P450 1A2 (Homo sapiens) (P05177 whole entry, looked up): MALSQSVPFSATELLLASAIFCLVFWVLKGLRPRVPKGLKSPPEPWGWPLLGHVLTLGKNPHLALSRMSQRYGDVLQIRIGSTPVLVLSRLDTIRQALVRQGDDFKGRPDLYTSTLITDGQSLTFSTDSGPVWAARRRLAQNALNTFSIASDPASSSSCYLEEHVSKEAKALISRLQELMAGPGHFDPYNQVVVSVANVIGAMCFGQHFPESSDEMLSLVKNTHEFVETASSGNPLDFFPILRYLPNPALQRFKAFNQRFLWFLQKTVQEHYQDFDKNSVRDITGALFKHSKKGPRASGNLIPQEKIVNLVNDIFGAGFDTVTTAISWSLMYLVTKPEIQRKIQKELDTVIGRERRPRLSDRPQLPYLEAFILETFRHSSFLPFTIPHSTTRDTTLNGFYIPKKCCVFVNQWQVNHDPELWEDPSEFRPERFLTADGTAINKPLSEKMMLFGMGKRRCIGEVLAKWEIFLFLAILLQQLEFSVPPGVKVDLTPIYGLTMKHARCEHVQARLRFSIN
Sequence of Cytochrome P450 3A4 (Homo sapiens) (P08684 whole entry, looked up, canonical isoform): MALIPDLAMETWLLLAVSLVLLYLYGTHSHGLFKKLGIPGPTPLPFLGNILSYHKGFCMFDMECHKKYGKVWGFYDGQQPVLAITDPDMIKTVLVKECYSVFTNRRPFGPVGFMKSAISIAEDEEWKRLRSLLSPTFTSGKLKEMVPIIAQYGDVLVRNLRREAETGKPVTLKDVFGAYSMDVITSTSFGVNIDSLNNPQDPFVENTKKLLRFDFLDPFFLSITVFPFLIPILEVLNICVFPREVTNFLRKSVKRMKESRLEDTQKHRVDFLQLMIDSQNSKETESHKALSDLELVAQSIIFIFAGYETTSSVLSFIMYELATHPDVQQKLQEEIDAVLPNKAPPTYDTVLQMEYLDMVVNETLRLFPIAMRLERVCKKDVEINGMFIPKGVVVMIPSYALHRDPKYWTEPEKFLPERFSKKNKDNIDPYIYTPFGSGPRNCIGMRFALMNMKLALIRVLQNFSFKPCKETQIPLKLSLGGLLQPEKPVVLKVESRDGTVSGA

`Cc1ccc(C(=O)Nc2ccccc2[N+](=O)[O-])cc1S(=O)(=O)N1CCOCC1`: the Potency entry in experiment [1], in [2], in [3], in [4], in experiment [5] and in experiment [6] was “inactive” in each case.

For the molecule `CC(C)(C)N(NC(=O)Nc1ccc(F)cc1)C(=O)c1ccccc1`, the Potency entry in experiment [1], in experiment [2] and in [4] was “inactive” throughout. Moreover, the activation is 0.121% [at 17.1 µM, percent relative to cAMP agonist control] (inactive) in [3] and 0.382% [at 30.8 µM] (inactive) in experiment [6]. Moreover, in experiment [5], the activity change, negative = inhibition was -14.2% [at 30.8 µM] (inactive).

As to `O=C(c1ccco1)N(Cc1cccs1)c1ccc(F)cc1`, the Potency result in experiment [1], in experiment [2], in experiment [3], in experiment [4], in [5] and in [6] was “inactive” in each case.

Regarding `Cc1ccc(NC(=O)Cn2nnc(-c3nc(-c4ccncc4)no3)c2N)c(C)c1`, the Potency entry in experiment [1], in experiment [2], in experiment [3], in experiment [4], in experiment [5] and in [6] was “inactive” in each case.

For the molecule `COC(=O)CN1C(=S)N(c2ccc(OC)cc2)C(=O)/C1=C/c1ccc(N2CCOCC2)cc1`, the Potency entry in experiment [1] and in experiment [5] was “inactive” throughout. The Potency was 100 µM (active) in experiment [2], 100 µM (active) in [3], 75.7 µM (active) in experiment [4] and 28.2 µM (active) in [6].

As to `O=C(NCCc1ccccc1)c1ccc2c(=O)[nH]c3c(C(=O)NCC4CCCO4)sc(=S)n3c2c1` (centres undefined), the Potency in [1] was 75.7 µM (active); in experiment [4], 30.1 µM (active); in experiment [8], 24.1 µM (active). For the same molecule, the Potency result in experiment [2], in experiment [3], in experiment [5] and in experiment [6] was “inactive” each time. Moreover, the activity was -68.6% in experiment [7], -55.9% in experiment [9] and -66.7% in experiment [10].

`O=C(/C=C/c1ccc(O)c(O)c1)O[C@@H]1C[C@](O)(C(=O)O)C[C@@H](O)[C@H]1O`: the Potency entry in experiment [1], in experiment [2], in experiment [4], in experiment [13], in experiment [14] and in experiment [15] was “inactive” each time. Moreover, the Potency entry in experiment [17] and in experiment [20] was “inactive” throughout. The activation is 5.11% [at 17.1 µM, percent relative to cAMP agonist control] (inactive) in experiment [3] and -1.95% [at 30.8 µM] (inactive) in [6]. For the same molecule, in [5], the activity change, negative = inhibition was -13.1% [at 30.8 µM] (inactive). The outcome in [11], in experiment [12], in experiment [16], in experiment [19] and in [21] was “inactive” in each case. The max response in experiment [18] is 0.087% (inactive).

Turning to `COc1ccc(N=Nc2nc3cc(Br)c(Br)cc3n2C)c(OC)c1`, the Potency result in experiment [22], in [1], in experiment [2] and in experiment [4] was “inactive” in each case. Also, the activation in experiment [3] was 3.19% [at 17.1 µM, percent relative to cAMP agonist control] (inactive). In [5], the activity change, negative = inhibition is 88.5% [at 30.8 µM] (inactive). In addition, the Potency in experiment [6] was 12.6 µM (active).
